Consider 37 molecules from PubChem BioAssay (NCI).

The panel holds about 83,000 compounds, 20% with a hit somewhere; the sample as a whole holds those more often.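 Growth was measured after 48 h exposure to one concentration of compound in 96-well plates. Values under 10 count as active.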 Values without a mark were called inactive. Active and inactive are the calls of the source.

For one assay, the system named is RPMI-8226 leukemia. Description: NCI-60 one-dose screen, 48 h (100 = growth as untreated, 0 = no growth, -100 = all killed). The settings on record: 10 µM unless noted.
With `COC(=O)[C@]12CC[C@@H](C)[C@H](C)[C@@H]1C1=CC[C@@H]3[C@@]4(C)C(C=O)=C[C@@](C)(COC(=O)c5ccco5)[C@@H]4C(=O)C[C@@]3(C)[C@]1(C)CC2`, the growth was 14.6%. Regarding `COc1cccc(C(=O)NCCNc2cc(-c3cn(-c4ccccc4)nc3-c3cccc(OC)c3)ccn2)c1`, the growth was 39.1%. Consider `O=C(O)C1CCC(=O)N1C(=O)OCc1ccccc1` (stereo not drawn), for which the growth is 88.8%. For the molecule `Cc1cc(NCc2cc(Nc3ccnc4cc(Cl)ccc34)ccc2F)nc(N2CCCC2)n1`, the growth is -24.2% (active).

`COC(=O)[C@]12CC[C@@H](C)[C@H](C)[C@@H]1C1=CC[C@@H]3[C@@]4(C)C(C=O)=C[C@@](C)(COC(=O)c5ccco5)C4=CC[C@@]3(C)[C@]1(C)CC2`: the growth was 4.82% (active). As for `CC(CCc1ccc(Cl)c(Cl)c1)NCc1ccc(C(C)(C)C)cc1` (stereo not drawn), the growth was 74.5%.

In the case of `Cc1ccc2nc3ccccc3c(NCc3ccccc3)c2c1`, the growth was 6.82% (active).

Consider `COc1cc(-c2nc(N3CCN(C)CC3)c3ccccc3n2)cc(OC)c1OC`, for which the growth was 71.2%. Still for that read-out and setting: then `CCn1c(C)nc2cc(C(N)=O)ccc21`, with 80.9%; and `CN(C)CC1C(=O)O[C@H]2[C@H]1CC/C(COC(=O)c1cc3ccccc3[nH]1)=C\CC[C@@]1(C)O[C@@H]21` (stereo partly drawn), with -15.7% (active). On the same count and under the same terms, then `CN1CCN(CCCOc2ccc3nc(Nc4ccc(F)c(F)c4)ccc3c2)CC1`, with 28.8%; and `COc1cccc(-c2nn(-c3ccccc3)cc2-c2ccnc(NCCCNC(=O)c3cccc(C(F)(F)F)c3)c2)c1`, with 9.33% (active); and `COc1ccc(-c2cc(-c3cc(OC)ccc3OC)nc(SCC(=O)c3ccccc3)c2C#N)cc1`, with 105%. `Cc1ccc(Cl)c(NS(=O)(=O)c2ccc(-c3cnc(C4CC4)o3)cc2)c1`: the growth was 18.8%. As to `COc1cccc(-c2nn(-c3ccccc3)cc2-c2ccnc(NCCNC(=O)c3ccccc3)c2)c1`, the growth is 42.3%. Consider `Cc1cc(N2CCCC2)nc(NCc2cc(Nc3ccnc4cc(Cl)ccc34)ccc2F)n1`, for which the growth is -44.2% (active). In the case of `COc1cccc(-c2nn(-c3ccccc3)cc2-c2ccnc(NCCNC(=O)Nc3ccccc3)c2)c1`, the growth was 39.5%. Turning to `CC(C)CCC[C@@H](C)[C@H]1CC[C@H]2[C@@H](Nc3ccc(O)cc3)CCC[C@]12C`, the growth is 96.6%. On the same count and under the same terms, then `COc1cc(-c2nn(-c3ccccc3)cc2-c2ccnc(NCCNS(=O)(=O)c3ccc(Cl)cc3)n2)ccc1Cl`, with 35%; and `CCCCn1c(=O)c2c(nc3n2CCCN3CCc2ccc(OCC(=O)NCCN(CC)CC)cc2)n(CCCC)c1=O`, with 61.5%. Turning to `COC(=O)CCC1=C(C)C2=NC1=CC1=NC(=CC3=NC(=Cc4[nH]c(/c(=C(/C)O)c4C)=C2)C(C(C)=O)=C3C)C(C)=C1CCC(=O)OC`, the growth was 85.7%.

For `N[C@@H](CCCCNCC(=O)O)C(=O)O`, the growth is 116%.

As to `O=C(c1ccc(Nc2nccc(NCCCCNc3ccnc4cc(Cl)ccc34)n2)cc1)N1CCCCC1`, the growth is 8.24% (active). Turning to `Cc1ccc(NCCN(C)C)c2c(=O)c3ccccc3sc12`, the growth was -23.4% (active). For `Cc1cc(NCCCCNc2ccnc3cc(Cl)ccc23)nc(Nc2ccc(C(=O)N3CCCC3)cc2)n1`, the growth is 2.17% (active). `CC(C)(C)n1cc(-c2ccnc(NCCCNS(=O)(=O)c3ccccc3)c2)c(-c2ccccc2)n1`: the growth was 65.5%. The same measure, in the same setting: then `Fc1ccc(CNc2c3ccccc3nc3ccccc23)cc1F`, with 26.9%. For `c1c[nH]c(CNC2CCCCC2)c1`, the growth was 103%.

Regarding `COc1cccc(-c2nn(-c3ccccc3)cc2-c2ccnc(NCCNC(=O)Nc3cccc(C(F)(F)F)c3)c2)c1`, the growth was 32.6%. For the molecule `O=C(NCCCNc1cc(-c2cn(-c3ccccc3)nc2-c2cccc(O)c2)ccn1)c1ccc(F)cc1`, the growth was -9.31% (active).

For the molecule `Cc1cc(NCc2cc(Nc3ccnc4cc(Cl)ccc34)ccc2F)nc(Cl)n1`, the growth was 29.6%. Turning to `NC(=O)c1ccc[n+](Cc2ccc(Cl)cc2Cl)c1`, the growth was 93%. Consider `Cc1cc(Cl)nc(NCc2cc(Nc3ccnc4cc(Cl)ccc34)ccc2F)n1`, for which the growth was 33.1%. On to `COc1ccc(-c2ccc3c(c2)sc2nc(-c4ccc(F)cc4)cn23)cc1`, for which the growth is 76.7%. Still for that read-out and setting: then `O=C(NCCCNc1cc(-c2cn(-c3ccccc3)nc2-c2cccc(O)c2)ccn1)c1ccccc1`, with -7.45% (active); and `FC(F)(F)c1cc(Nc2ccc3cc(OCCCN4CCOCC4)ccc3n2)ccc1Cl`, with 7.22% (active).

Consider `COC(=O)[C@]12CC[C@@H](C)[C@H](C)[C@@H]1C1=CC[C@@H]3[C@@]4(C)C(C=O)=C[C@@](C)(COC(C)=O)C4=CC[C@@]3(C)[C@]1(C)CC2`, for which the growth is -9.49% (active).

Another assay relates to OVCAR-8 ovarian. The assay is described as above. The settings on record: 10 µM unless noted.
`COC(=O)[C@]12CC[C@@H](C)[C@H](C)[C@@H]1C1=CC[C@@H]3[C@@]4(C)C(C=O)=C[C@@](C)(COC(=O)c5ccco5)[C@@H]4C(=O)C[C@@]3(C)[C@]1(C)CC2`: the growth was 24.8%.

Take `O=C(O)C1CCC(=O)N1C(=O)OCc1ccccc1` (stereo not drawn): the growth is 96.3%. `Cc1cc(NCc2cc(Nc3ccnc4cc(Cl)ccc34)ccc2F)nc(N2CCCC2)n1`: the growth is 2.5% (active). Consider `COC(=O)[C@]12CC[C@@H](C)[C@H](C)[C@@H]1C1=CC[C@@H]3[C@@]4(C)C(C=O)=C[C@@](C)(COC(=O)c5ccco5)C4=CC[C@@]3(C)[C@]1(C)CC2`, for which the growth is 19.6%. On to `CC(CCc1ccc(Cl)c(Cl)c1)NCc1ccc(C(C)(C)C)cc1` (stereo not drawn), for which the growth was 85.8%.

As to `COc1cc(-c2nc(N3CCN(C)CC3)c3ccccc3n2)cc(OC)c1OC`, the growth was 75.7%. As for `CCn1c(C)nc2cc(C(N)=O)ccc21`, the growth is 96.2%. With `CN(C)CC1C(=O)O[C@H]2[C@H]1CC/C(COC(=O)c1cc3ccccc3[nH]1)=C\CC[C@@]1(C)O[C@@H]21` (stereo partly drawn), the growth was -45.6% (active). `COc1cccc(-c2nn(-c3ccccc3)cc2-c2ccnc(NCCCNC(=O)c3cccc(C(F)(F)F)c3)c2)c1`: the growth is 22.4%.

Regarding `COc1ccc(-c2cc(-c3cc(OC)ccc3OC)nc(SCC(=O)c3ccccc3)c2C#N)cc1`, the growth is 96.6%. `Cc1ccc(Cl)c(NS(=O)(=O)c2ccc(-c3cnc(C4CC4)o3)cc2)c1`: the growth is 28.1%. With `COc1cccc(-c2nn(-c3ccccc3)cc2-c2ccnc(NCCNC(=O)c3ccccc3)c2)c1`, the growth was 43.8%.

With `Cc1cc(N2CCCC2)nc(NCc2cc(Nc3ccnc4cc(Cl)ccc34)ccc2F)n1`, the growth is -54.5% (active). As to `COc1cccc(-c2nn(-c3ccccc3)cc2-c2ccnc(NCCNC(=O)Nc3ccccc3)c2)c1`, the growth was 38%.

Turning to `COc1cc(-c2nn(-c3ccccc3)cc2-c2ccnc(NCCNS(=O)(=O)c3ccc(Cl)cc3)n2)ccc1Cl`, the growth is 36.1%. Turning to `CCCCn1c(=O)c2c(nc3n2CCCN3CCc2ccc(OCC(=O)NCCN(CC)CC)cc2)n(CCCC)c1=O`, the growth is 60.8%.

Consider `COC(=O)CCC1=C(C)C2=NC1=CC1=NC(=CC3=NC(=Cc4[nH]c(/c(=C(/C)O)c4C)=C2)C(C(C)=O)=C3C)C(C)=C1CCC(=O)OC`, for which the growth is 100%.

Consider `N[C@@H](CCCCNCC(=O)O)C(=O)O`, for which the growth was 105%.

Take `O=C(c1ccc(Nc2nccc(NCCCCNc3ccnc4cc(Cl)ccc34)n2)cc1)N1CCCCC1`: the growth was 23%.

With `Cc1ccc(NCCN(C)C)c2c(=O)c3ccccc3sc12`, the growth was 16.3%. With `Cc1cc(NCCCCNc2ccnc3cc(Cl)ccc23)nc(Nc2ccc(C(=O)N3CCCC3)cc2)n1`, the growth was 11.5%. With `CC(C)(C)n1cc(-c2ccnc(NCCCNS(=O)(=O)c3ccccc3)c2)c(-c2ccccc2)n1`, the growth was 68.9%.

For `Fc1ccc(CNc2c3ccccc3nc3ccccc23)cc1F`, the growth is 32.1%.

For the molecule `c1c[nH]c(CNC2CCCCC2)c1`, the growth is 102%. Regarding `COc1cccc(-c2nn(-c3ccccc3)cc2-c2ccnc(NCCNC(=O)Nc3cccc(C(F)(F)F)c3)c2)c1`, the growth is 19.8%. With `O=C(NCCCNc1cc(-c2cn(-c3ccccc3)nc2-c2cccc(O)c2)ccn1)c1ccc(F)cc1`, the growth is 36.1%.

For the molecule `NC(=O)c1ccc[n+](Cc2ccc(Cl)cc2Cl)c1`, the growth is 99.5%.

Turning to `Cc1cc(Cl)nc(NCc2cc(Nc3ccnc4cc(Cl)ccc34)ccc2F)n1`, the growth was 50.6%. The same measure, in the same setting: then `COc1ccc(-c2ccc3c(c2)sc2nc(-c4ccc(F)cc4)cn23)cc1`, with 68.5%; and `O=C(NCCCNc1cc(-c2cn(-c3ccccc3)nc2-c2cccc(O)c2)ccn1)c1ccccc1`, with 27.5%. `COC(=O)[C@]12CC[C@@H](C)[C@H](C)[C@@H]1C1=CC[C@@H]3[C@@]4(C)C(C=O)=C[C@@](C)(COC(C)=O)C4=CC[C@@]3(C)[C@]1(C)CC2`: the growth was 13.2%.
